This is part of a sample that, as a whole, favours compounds with a hit. Of some 83,000 tested, about 20% had one in any assay.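 For each line, cells grew in 96-well plates with the test compound present at a single concentration for 48 hours.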 The source made the active and inactive calls.

The assay concerns MDA-MB-435 melanoma. Put plainly: NCI-60 one-dose screen, 48 h (100 = growth as untreated, 0 = no growth, -100 = all killed). The note with it: 10 µM. The protocol: Growth inhibition of the MDA-MB-435 human Melanoma tumor cell line is measured as a screen for anti-cancer activity. Cells are grown in 96 well plates and exposed to the test compound for 48 hours. Compounds are tested at a single concentration, which is 10^-5 M for most compounds. The reported endpoint is percent growth (GI% or GIPRCNT), where numbers from 0 - 100% represent growth inhibition, and numbers from -100% - 0 represent cell death. For example, a value of 40 represents 60% growth inhibition. A value of 0 means no net growth occurred over the course of the experiment. A value of -40 indicates 40% of cells at the beginning of the experiment died by the end of the experiment. A value of -100 means all cells are dead at the end of the experiment.
NCI-60 Human Tumor Cell Lines Screen was performed using the standard one-dose NCI protocol, which is described in more detail at https://dtp.cancer.gov/discovery_development/nci-60/default.htm.
Compounds with GIPRCNT values below 10 were considered active. Activity score was based on GIPRCNT using the following formula: […]
Score is 0 for GIPRCNT values of 100 or above, 50 for GIPRCNT values of 0, and 100 for GIPRCNT values of -100.
For `Cc1cn(C(=O)/C(Cl)=C(/Cl)C(=O)O)c2ccccc12`, the growth was 109% (inactive).

For `Cc1ccc([P+](Cc2ccc([N+](=O)[O-])cc2)(c2ccc(C)cc2)c2ccc(C)cc2)cc1`, the growth is 6.06% (active).

As for `CC(C)OCc1cc(CN2CCN(c3cccc(Cl)c3)CC2)c(O)c2ncccc12`, the growth is -28.5% (active).

As for `COc1ccc(-c2nc(-c3nc4ccc(C)cc4[nH]3)c3ccccn23)cc1`, the growth is 62.9% (inactive).

For `[O-]c1c[n+](-c2ccc(Cl)cc2)no1`, the growth was 100% (inactive).

`CCOC(=O)c1c(Cl)c2c(n1Cc1cccc(OC)c1)-c1oncc1CC2`: the growth is -28% (active).

`COc1cc(Nc2ccnc(N3CCN(c4ccnc5cc(Cl)ccc45)CC3)n2)cc(OC)c1`: the growth was 1.35% (active).

In the case of `CCCCOCCOCCOCc1cc2c(cc1Br)OCO2`, the growth is 108% (inactive).

As for `COc1cc(/C=C2\C(=O)Nc3cc(C)c(O)cc32)cc(OC)c1OC`, the growth was -34.5% (active).

Turning to `CC(C)/C(=N/O)c1ccccc1`, the growth is 107% (inactive).

As for `N#Cc1cnc2ccc(NCc3cnc[nH]3)cc2c1Nc1ccc(F)c(Cl)c1`, the growth was 92.4% (inactive).

In the case of `Cc1ccc(/C(CS(=O)(=O)c2ccc(C)cc2)=N\O)cc1`, the growth was 89% (inactive).

With `O=C(NNc1nc(N2CCCC2)nc(N2CCCC2)n1)c1ccccc1`, the growth was 117% (inactive).

In the case of `COc1cccc2c1O/C(=C\c1ncc([N+](=O)[O-])n1C)C2=O`, the growth is -62.5% (active).

As for `CCCN(CCC)CCCNC(=O)c1cc2c(-c3ccc(OC)c(OC)c3)nn(C)c2s1`, the growth was -24.5% (active).

For `O=C(NNC(=O)c1ccncc1)Nc1ccc([N+](=O)[O-])cc1`, the growth was 94.1% (inactive).

As for `CC(=O)O[C@H]1CC[C@@]2(C)[C@@H](CC[C@@H]3[C@@H]2CC[C@]2(C)C=C(C=O)C[C@@H]32)C1`, the growth was 57.8% (inactive).

Take `CCCc1c(CC)c(=N)c2ccccc2n1C`: the growth is 7.61% (active).

For `Cc1ccc(NC(=O)/C=N/O)cc1C`, the growth was 96.5% (inactive).

For the compound `COc1ccccc1CNCCCN1C(=O)c2ccc3c4c(ccc(c24)C1=O)C(=O)N(CCCNCCNCCCN)C3=O`, the growth was 10.4% (inactive).

Regarding `Nc1nsc(C(=O)c2ccc(O)cc2)n1`, the growth is 104% (inactive).

`CC(=O)Nc1nc(C)c(C(=O)N/N=C/c2cccn2C)s1`: the growth is 104% (inactive).

Take `O=C(O)CCCCSCCCCC(=O)O`: the growth was 107% (inactive).

For the compound `COc1ccc(-n2nnc3c(sc4ccccc43)c2=O)cc1`, the growth is 69% (inactive).

Turning to `O=CNc1c(Cl)cc2c(c1Cl)Cc1cc([N+](=O)[O-])ccc1-2`, the growth is 2.37% (active).

On to `COc1ccc(-c2csc(-c3cc(Cl)cc(Cl)c3Cl)n2)cc1`, for which the growth is 80.7% (inactive).

Consider `COc1cc(-c2n/c(=C\c3c(O)[nH]c4ccccc34)cc3c2=Nc2ccccc2-3)cc(OC)c1OC`, for which the growth is -7.06% (active).

On to `O=C(COc1ccc(Cl)cc1Cl)Oc1coc(CSc2nc3ccccc3s2)cc1=O`, for which the growth was 114% (inactive).

With `COc1ccc(NC(=O)c2sc3nc4c(cc3c2N)C(O)CCC4)cc1` (stereo not given), the growth is 84.6% (inactive).

`CCc1c(C)[nH]c(=O)c(C(N)=O)c1C#N`: the growth was 101% (inactive).

Consider `COc1ccc(Nc2ccnc(N3CCN(c4ccnc5cc(Cl)ccc45)CC3)n2)cc1`, for which the growth was -4.38% (active).

`COC(=O)[C@]12CC[C@@H](C)[C@H](C)[C@@H]1C1=CC[C@@H]3[C@@]4(C)C/C(=N\O)[C@H](O)[C@@]5(C)COC(=C45)C[C@@]3(C)[C@]1(C)CC2`: the growth is -84% (active).

Consider `CC(C)c1[nH]nc2c(NCc3ccc(-c4ccccn4)cc3)nc(SCCN(C)C)nc12`, for which the growth is 0.81% (active).

Consider `CCCC(C)c1ccc(OCCCCCCN2CCNCC2)cc1` (stereo not given), for which the growth is 28.9% (inactive).

With `O=C(CSc1nnc(-c2ccc(Cl)cc2)o1)c1ccccc1`, the growth was 109% (inactive).

For the compound `CC(=O)Oc1c(C)c(C)c2c(c1C)CCC(C)(CC(=O)OCCCCCCCCCCC[P+](c1ccccc1)(c1ccccc1)c1ccccc1)O2` (stereo not given), the growth was -89.2% (active).

`COc1ccc(-c2nsc3c2NC(=O)CC3c2cccc(Cl)c2)cc1` (stereo not given): the growth was -12.2% (active).

On to `COc1cc(/C=C/C(=O)c2cc(-c3ccccc3)ccc2O)cc(OC)c1OC`, for which the growth was 55.4% (inactive).

For `COc1ccc(Cn2cc3c(c2-c2cc(OC)c(OC)c(OC)c2)CCc2cnoc2-3)cc1[N+](=O)[O-]`, the growth was -53.9% (active).

Regarding `CCN(CC)CC(O)Cc1ccc(OC)cc1` (stereo not given), the growth is 102% (inactive).

Source of the values: PubChem BioAssay (NCI).
